Of roughly 8,800 targets only a part is listed; those with a hit were picked by preference. About 0.5% of all pairs of compound and target were hits. A number with no mark means an inactive call.
How the values were obtained:
Experiment in all cases: log2 fold change, soluble protein after heating vs DMSO (PISA); higher = thermal stabilisation; K562 lysate, 10 uM; active = over 0.2 and 3.5 SD of the protein, either way, in both replicates (recomputed)
[1] = compound: NCC(=O)Nc1ccc(-n2nc(C(F)(F)F)cc2-c2ccc3c(ccc4ccccc43)c2)cc1
Summary of the method: (§1)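 Dounce homogenisation of K562 pellets in PBS pH 7.4 with 1 mM MgCl2 produced a crude extract, used at 1 mg/mL protein. Exposure to 10 μM compound lasted 30 min, and aliquots were then heated for 3 min across 48°C-58°C, pooled and brought to 0.5% NP-40 at 4°C. The supernatant after 21,000xg for 90 min was quantified by TMTpro 16plex LC-MS/MS with channel sums equalised. Duplicate values are given as log-two fold change in thermal stability relative to solvent controls.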

vorinostat = compound: O=C(CCCCCCC(=O)Nc1ccccc1)NO [vorinostat]
Summary of the method: as §1

silmitasertib = compound: O=C(O)c1ccc2c(c1)nc(Nc1cccc(Cl)c1)c1ccncc12 [silmitasertib]
Summary of the method: as §1

[2] = compound: O=C1NC(=O)C(c2cnc3ccccn23)=C1c1cn2c3c(cc(F)cc13)CN(C(=O)N1CCCCC1)CC2
Summary of the method: as §1

entospletinib = compound: c1cn2cc(-c3ccc4cn[nH]c4c3)nc(Nc3ccc(N4CCOCC4)cc3)c2n1 [entospletinib]
Summary of the method: as §1

LIG4 (UniProt P49917)
log2 fold change [1]: -0.041
log2 fold change (vorinostat): -0.368
log2 fold change (silmitasertib): 0.107
log2 fold change [2]: -0.039
log2 fold change (entospletinib): 0.062

LUC7L (UniProt Q9NQ29)
Chain of UniProt Q9NQ29 (Q9NQ29 whole entry, looked up): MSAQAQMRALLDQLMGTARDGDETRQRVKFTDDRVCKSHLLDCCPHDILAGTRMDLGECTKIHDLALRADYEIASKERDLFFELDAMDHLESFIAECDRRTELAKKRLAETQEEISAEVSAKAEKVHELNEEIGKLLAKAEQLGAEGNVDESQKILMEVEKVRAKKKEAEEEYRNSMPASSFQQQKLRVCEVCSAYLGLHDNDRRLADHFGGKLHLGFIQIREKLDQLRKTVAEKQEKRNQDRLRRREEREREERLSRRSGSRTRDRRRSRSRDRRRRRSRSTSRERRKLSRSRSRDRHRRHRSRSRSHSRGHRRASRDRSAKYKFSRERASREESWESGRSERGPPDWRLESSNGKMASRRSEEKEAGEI
log2 fold change [1]: 0.003
log2 fold change (vorinostat): 0.136
log2 fold change (silmitasertib): -0.126
log2 fold change [2]: -0.016
log2 fold change (entospletinib): -0.019

MAP2K2 (UniProt P36507)
log2 fold change [1]: -0.031
log2 fold change (vorinostat): -0.088
log2 fold change (silmitasertib): 0.099
log2 fold change [2]: 0.032
log2 fold change (entospletinib): 0.04

MOCS3 (UniProt O95396)
log2 fold change [1]: 0.062
log2 fold change (vorinostat): -0.458 (active)
log2 fold change (silmitasertib): -0.012
log2 fold change [2]: 0.053
log2 fold change (entospletinib): 0.035

MBOAT2 (UniProt Q6ZWT7)
log2 fold change [1]: -0.017
log2 fold change (vorinostat): 0.13
log2 fold change (silmitasertib): 0.024
log2 fold change [2]: 0.005
log2 fold change (entospletinib): -0.092

MANEA (UniProt Q5SRI9)
log2 fold change [1]: 0
log2 fold change (vorinostat): 0.217
log2 fold change (silmitasertib): -0.103
log2 fold change [2]: -0.047
log2 fold change (entospletinib): 0.055

MCCC1 (UniProt Q96RQ3)
log2 fold change [1]: 0.028
log2 fold change (vorinostat): -0.292 (active)
log2 fold change (silmitasertib): 0.02
log2 fold change [2]: -0.003
log2 fold change (entospletinib): 0.023

MARK2 (UniProt E9PC69)
log2 fold change [1]: 0.026
log2 fold change (vorinostat): -0.167
log2 fold change (silmitasertib): 0.486 (active)
log2 fold change [2]: 0.006
log2 fold change (entospletinib): 0.153

KLC4 isoform 3 (UniProt Q9NSK0)
log2 fold change [1]: 0.01
log2 fold change (vorinostat): -0.557 (active)
log2 fold change (silmitasertib): 0.009
log2 fold change [2]: -0.041
log2 fold change (entospletinib): -0.006

MECR (UniProt Q9BV79)
log2 fold change [1]: -0.037
log2 fold change (vorinostat): -0.268 (active)
log2 fold change (silmitasertib): 0.009
log2 fold change [2]: -0.016
log2 fold change (entospletinib): 0.011

KNSTRN (UniProt Q9Y448)
Chain of UniProt Q9Y448 (Q9Y448 whole entry, looked up): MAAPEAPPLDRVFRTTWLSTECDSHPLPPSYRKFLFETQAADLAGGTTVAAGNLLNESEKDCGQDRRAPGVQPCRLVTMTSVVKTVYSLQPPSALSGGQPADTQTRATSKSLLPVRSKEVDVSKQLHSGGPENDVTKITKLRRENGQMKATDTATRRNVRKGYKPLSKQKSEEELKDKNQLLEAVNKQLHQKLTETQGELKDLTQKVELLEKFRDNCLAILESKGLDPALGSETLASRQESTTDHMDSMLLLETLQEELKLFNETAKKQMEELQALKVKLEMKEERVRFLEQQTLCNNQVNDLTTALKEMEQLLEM
log2 fold change [1]: -0.018
log2 fold change (vorinostat): -0.054
log2 fold change (silmitasertib): 0
log2 fold change [2]: 0.057
log2 fold change (entospletinib): 0.02

KIF26A (UniProt Q9ULI4)
log2 fold change [1]: -0.01
log2 fold change (vorinostat): -0.178
log2 fold change (silmitasertib): 0.068
log2 fold change [2]: -0.016
log2 fold change (entospletinib): 0.057

KIFC1 (UniProt Q9BW19)
log2 fold change [1]: 0.02
log2 fold change (vorinostat): -0.898 (active)
log2 fold change (silmitasertib): 0.03
log2 fold change [2]: -0.04
log2 fold change (entospletinib): -0.002

METTL7A (UniProt Q9H8H3)
log2 fold change [1]: 0.037
log2 fold change (vorinostat): 0.017
log2 fold change (silmitasertib): -0.053
log2 fold change [2]: 0.274
log2 fold change (entospletinib): -0.001

LRCH3 (UniProt Q96II8)
log2 fold change [1]: 0.053
log2 fold change (vorinostat): -0.535 (active)
log2 fold change (silmitasertib): 0.048
log2 fold change [2]: -0.03
log2 fold change (entospletinib): -0.009

LRWD1 (UniProt Q9UFC0)
log2 fold change [1]: -0.022
log2 fold change (vorinostat): -0.322 (active)
log2 fold change (silmitasertib): -0.008
log2 fold change [2]: -0.011
log2 fold change (entospletinib): 0.006

MCMBP (UniProt Q9BTE3)
Chain of UniProt Q9BTE3 (Q9BTE3 whole entry, looked up): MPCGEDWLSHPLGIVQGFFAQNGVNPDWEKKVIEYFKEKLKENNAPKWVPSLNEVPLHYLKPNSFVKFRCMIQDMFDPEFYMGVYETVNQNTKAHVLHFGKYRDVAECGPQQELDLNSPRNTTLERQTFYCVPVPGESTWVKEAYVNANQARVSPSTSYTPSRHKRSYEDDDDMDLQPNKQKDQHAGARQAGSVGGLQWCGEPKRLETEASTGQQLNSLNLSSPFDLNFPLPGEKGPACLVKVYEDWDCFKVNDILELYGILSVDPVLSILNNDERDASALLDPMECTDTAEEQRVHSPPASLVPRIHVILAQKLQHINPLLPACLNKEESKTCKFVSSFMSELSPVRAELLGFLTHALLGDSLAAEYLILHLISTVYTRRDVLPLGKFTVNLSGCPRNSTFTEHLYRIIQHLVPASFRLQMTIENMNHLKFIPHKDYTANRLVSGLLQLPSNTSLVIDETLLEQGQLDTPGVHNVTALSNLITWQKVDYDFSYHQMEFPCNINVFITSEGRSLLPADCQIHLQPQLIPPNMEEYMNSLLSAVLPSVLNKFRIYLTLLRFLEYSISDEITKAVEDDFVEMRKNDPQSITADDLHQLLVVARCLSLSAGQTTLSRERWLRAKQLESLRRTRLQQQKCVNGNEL
log2 fold change [1]: -0.01
log2 fold change (vorinostat): -0.415 (active)
log2 fold change (silmitasertib): 0.028
log2 fold change [2]: -0.013
log2 fold change (entospletinib): -0.007

MAST2 (UniProt Q6P0Q8)
log2 fold change [1]: 0.062
log2 fold change (vorinostat): -0.166
log2 fold change (silmitasertib): 0.055
log2 fold change [2]: -0.013
log2 fold change (entospletinib): -0.189

LTN1 isoform 3 (UniProt O94822)
log2 fold change [1]: 0.057
log2 fold change (vorinostat): -0.58 (active)
log2 fold change (silmitasertib): 0.04
log2 fold change [2]: 0.028
log2 fold change (entospletinib): 0.034

MAPK3 (UniProt P27361)
log2 fold change [1]: -0.016
log2 fold change (vorinostat): -0.005
log2 fold change (silmitasertib): 0.02
log2 fold change [2]: 0.038
log2 fold change (entospletinib): -0.013

KIF22 (UniProt Q14807)
log2 fold change [1]: 0.069
log2 fold change (vorinostat): 0.158
log2 fold change (silmitasertib): -0.128
log2 fold change [2]: 0.156
log2 fold change (entospletinib): 0.001

MAST4 (UniProt O15021)
log2 fold change [1]: -0.073
log2 fold change (vorinostat): -0.381
log2 fold change (silmitasertib): 0.281
log2 fold change [2]: -0.025
log2 fold change (entospletinib): 0.018

METTL2A (UniProt Q96IZ6)
Chain of UniProt Q96IZ6 (Q96IZ6 whole entry, looked up): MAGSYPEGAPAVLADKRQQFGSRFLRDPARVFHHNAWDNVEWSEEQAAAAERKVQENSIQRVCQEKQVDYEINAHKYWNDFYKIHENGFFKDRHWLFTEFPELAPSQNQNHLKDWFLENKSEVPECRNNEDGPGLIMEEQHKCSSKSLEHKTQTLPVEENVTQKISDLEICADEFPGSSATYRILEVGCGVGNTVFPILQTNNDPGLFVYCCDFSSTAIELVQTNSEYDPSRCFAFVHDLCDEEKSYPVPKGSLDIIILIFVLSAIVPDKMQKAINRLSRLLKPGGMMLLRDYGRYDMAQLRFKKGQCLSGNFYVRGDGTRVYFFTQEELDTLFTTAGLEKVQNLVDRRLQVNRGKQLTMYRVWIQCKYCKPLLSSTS
log2 fold change [1]: 0.033
log2 fold change (vorinostat): -0.28 (active)
log2 fold change (silmitasertib): -0.005
log2 fold change [2]: 0.058
log2 fold change (entospletinib): -0.003

KLC2 (UniProt Q9H0B6)
Chain of UniProt Q9H0B6 (Q9H0B6 whole entry, looked up): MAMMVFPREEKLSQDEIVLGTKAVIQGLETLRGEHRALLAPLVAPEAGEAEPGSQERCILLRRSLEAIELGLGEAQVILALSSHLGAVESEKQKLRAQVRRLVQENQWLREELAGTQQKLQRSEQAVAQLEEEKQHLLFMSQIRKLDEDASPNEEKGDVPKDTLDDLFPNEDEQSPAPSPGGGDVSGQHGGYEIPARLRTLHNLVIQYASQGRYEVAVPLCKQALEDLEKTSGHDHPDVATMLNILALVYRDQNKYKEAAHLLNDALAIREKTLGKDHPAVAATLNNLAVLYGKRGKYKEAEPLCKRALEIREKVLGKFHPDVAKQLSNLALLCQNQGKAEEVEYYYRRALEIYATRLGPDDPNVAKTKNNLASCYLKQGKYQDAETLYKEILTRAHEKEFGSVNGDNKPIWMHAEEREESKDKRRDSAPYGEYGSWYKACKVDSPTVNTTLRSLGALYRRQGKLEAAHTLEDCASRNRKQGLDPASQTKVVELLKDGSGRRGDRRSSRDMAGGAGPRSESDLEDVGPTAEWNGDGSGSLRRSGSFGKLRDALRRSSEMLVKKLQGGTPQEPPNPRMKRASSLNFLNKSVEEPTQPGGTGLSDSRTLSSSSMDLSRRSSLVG
log2 fold change [1]: 0.01
log2 fold change (vorinostat): -0.348 (active)
log2 fold change (silmitasertib): -0.005
log2 fold change [2]: -0.061
log2 fold change (entospletinib): 0.034

LGALS3BP (UniProt Q08380)
log2 fold change [1]: 0.153
log2 fold change (vorinostat): 0.176
log2 fold change (silmitasertib): -0.121
log2 fold change [2]: 0.113
log2 fold change (entospletinib): -0.129

LETM1 (UniProt O95202)
log2 fold change [1]: -0.041
log2 fold change (vorinostat): 0.084
log2 fold change (silmitasertib): -0.021
log2 fold change [2]: -0.006
log2 fold change (entospletinib): 0.009

MGST3 (UniProt O14880)
log2 fold change [1]: -0.025
log2 fold change (vorinostat): 0.128
log2 fold change (silmitasertib): 0
log2 fold change [2]: 0.033
log2 fold change (entospletinib): 0.041

KRAS (UniProt P01116)
Chain of UniProt P01116 (P01116 whole entry, looked up): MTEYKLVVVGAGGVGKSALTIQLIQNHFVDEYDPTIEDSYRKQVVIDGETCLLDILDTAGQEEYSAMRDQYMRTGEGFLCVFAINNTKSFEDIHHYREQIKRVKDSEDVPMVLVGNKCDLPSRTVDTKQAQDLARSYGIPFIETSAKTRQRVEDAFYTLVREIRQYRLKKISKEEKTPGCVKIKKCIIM
log2 fold change [1]: 0.033
log2 fold change (vorinostat): 0.129
log2 fold change (silmitasertib): 0.022
log2 fold change [2]: -0.072
log2 fold change (entospletinib): -0.021

MMS22L (UniProt Q6ZRQ5)
log2 fold change [1]: 0.022
log2 fold change (vorinostat): -0.508 (active)
log2 fold change (silmitasertib): 0.016
log2 fold change [2]: 0.138
log2 fold change (entospletinib): 0.069

MED16 (UniProt Q9Y2X0)
Chain of UniProt Q9Y2X0 (Q9Y2X0 whole entry, looked up): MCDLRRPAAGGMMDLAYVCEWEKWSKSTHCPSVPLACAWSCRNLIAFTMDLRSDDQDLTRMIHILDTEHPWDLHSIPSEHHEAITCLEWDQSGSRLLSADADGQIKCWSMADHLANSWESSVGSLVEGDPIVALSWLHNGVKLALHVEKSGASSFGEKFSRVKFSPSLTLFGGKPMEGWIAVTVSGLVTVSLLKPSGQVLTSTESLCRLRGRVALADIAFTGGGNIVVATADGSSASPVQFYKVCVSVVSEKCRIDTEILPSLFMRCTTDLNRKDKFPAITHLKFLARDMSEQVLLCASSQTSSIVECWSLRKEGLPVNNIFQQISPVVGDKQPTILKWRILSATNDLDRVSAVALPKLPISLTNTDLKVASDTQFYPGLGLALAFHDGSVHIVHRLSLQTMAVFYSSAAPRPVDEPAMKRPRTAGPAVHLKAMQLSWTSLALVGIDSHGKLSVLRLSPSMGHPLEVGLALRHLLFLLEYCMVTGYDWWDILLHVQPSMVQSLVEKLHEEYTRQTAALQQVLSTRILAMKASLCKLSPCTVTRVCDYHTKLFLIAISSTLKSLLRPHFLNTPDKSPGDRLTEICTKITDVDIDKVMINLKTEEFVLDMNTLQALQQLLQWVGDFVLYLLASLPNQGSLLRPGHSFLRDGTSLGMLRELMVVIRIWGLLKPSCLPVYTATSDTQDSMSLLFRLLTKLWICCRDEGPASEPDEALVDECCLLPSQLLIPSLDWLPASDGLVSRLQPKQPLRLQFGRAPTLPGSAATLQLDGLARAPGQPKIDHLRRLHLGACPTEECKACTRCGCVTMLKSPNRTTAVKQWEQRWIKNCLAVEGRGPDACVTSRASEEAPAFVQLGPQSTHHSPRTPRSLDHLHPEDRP
log2 fold change [1]: -0.005
log2 fold change (vorinostat): -0.354 (active)
log2 fold change (silmitasertib): 0.052
log2 fold change [2]: -0.022
log2 fold change (entospletinib): 0.016

MRPL19 (UniProt P49406)
log2 fold change [1]: 0
log2 fold change (vorinostat): -0.311 (active)
log2 fold change (silmitasertib): 0.012
log2 fold change [2]: 0.027
log2 fold change (entospletinib): -0.054

MAP11 (UniProt Q8WVR3)
Chain of UniProt Q8WVR3 (Q8WVR3 whole entry, looked up): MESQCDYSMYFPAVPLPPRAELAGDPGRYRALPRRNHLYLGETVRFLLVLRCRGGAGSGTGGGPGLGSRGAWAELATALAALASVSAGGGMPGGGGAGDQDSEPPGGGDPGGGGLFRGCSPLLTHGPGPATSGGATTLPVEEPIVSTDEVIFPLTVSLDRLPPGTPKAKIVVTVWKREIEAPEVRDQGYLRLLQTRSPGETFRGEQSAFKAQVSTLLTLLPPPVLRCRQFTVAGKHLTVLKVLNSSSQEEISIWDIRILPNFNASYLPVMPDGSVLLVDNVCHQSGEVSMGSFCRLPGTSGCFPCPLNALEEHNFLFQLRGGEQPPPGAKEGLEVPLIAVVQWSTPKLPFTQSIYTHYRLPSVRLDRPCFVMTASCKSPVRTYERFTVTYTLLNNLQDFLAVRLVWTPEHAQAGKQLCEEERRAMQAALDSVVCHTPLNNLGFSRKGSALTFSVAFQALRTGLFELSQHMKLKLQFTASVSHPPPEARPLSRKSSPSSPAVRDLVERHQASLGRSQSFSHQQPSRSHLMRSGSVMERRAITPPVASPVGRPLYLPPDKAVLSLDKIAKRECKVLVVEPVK
log2 fold change [1]: -0.017
log2 fold change (vorinostat): -0.488 (active)
log2 fold change (silmitasertib): -0.015
log2 fold change [2]: 0.056
log2 fold change (entospletinib): -0.131

MRPL46 (UniProt Q9H2W6)
log2 fold change [1]: 0.021
log2 fold change (vorinostat): -0.21
log2 fold change (silmitasertib): 0.155
log2 fold change [2]: 0.036
log2 fold change (entospletinib): -0.049

MARCHF6 (UniProt O60337)
log2 fold change [1]: 0
log2 fold change (vorinostat): 0.057
log2 fold change (silmitasertib): -0.037
log2 fold change [2]: -0.06
log2 fold change (entospletinib): -0.028

LRIF1 (UniProt Q5T3J3)
log2 fold change [1]: 0.079
log2 fold change (vorinostat): 0.082
log2 fold change (silmitasertib): -0.11
log2 fold change [2]: -0.024
log2 fold change (entospletinib): 0.001

LYRM4 (UniProt Q9HD34)
Chain of UniProt Q9HD34 (Q9HD34 whole entry, looked up): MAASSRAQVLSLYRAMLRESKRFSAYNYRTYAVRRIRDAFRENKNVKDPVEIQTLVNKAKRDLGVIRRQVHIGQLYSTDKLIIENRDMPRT
log2 fold change [1]: 0.01
log2 fold change (vorinostat): 0.119
log2 fold change (silmitasertib): -0.019
log2 fold change [2]: 0.023
log2 fold change (entospletinib): 0.007

KIF2A isoform 4 (UniProt O00139)
log2 fold change [1]: -0.018
log2 fold change (vorinostat): -0.518 (active)
log2 fold change (silmitasertib): 0.044
log2 fold change [2]: -0.015
log2 fold change (entospletinib): -0.006

KIFC3 isoform 6 (UniProt Q9BVG8)
Chain of UniProt Q9BVG8 (Q9BVG8 whole entry, looked up): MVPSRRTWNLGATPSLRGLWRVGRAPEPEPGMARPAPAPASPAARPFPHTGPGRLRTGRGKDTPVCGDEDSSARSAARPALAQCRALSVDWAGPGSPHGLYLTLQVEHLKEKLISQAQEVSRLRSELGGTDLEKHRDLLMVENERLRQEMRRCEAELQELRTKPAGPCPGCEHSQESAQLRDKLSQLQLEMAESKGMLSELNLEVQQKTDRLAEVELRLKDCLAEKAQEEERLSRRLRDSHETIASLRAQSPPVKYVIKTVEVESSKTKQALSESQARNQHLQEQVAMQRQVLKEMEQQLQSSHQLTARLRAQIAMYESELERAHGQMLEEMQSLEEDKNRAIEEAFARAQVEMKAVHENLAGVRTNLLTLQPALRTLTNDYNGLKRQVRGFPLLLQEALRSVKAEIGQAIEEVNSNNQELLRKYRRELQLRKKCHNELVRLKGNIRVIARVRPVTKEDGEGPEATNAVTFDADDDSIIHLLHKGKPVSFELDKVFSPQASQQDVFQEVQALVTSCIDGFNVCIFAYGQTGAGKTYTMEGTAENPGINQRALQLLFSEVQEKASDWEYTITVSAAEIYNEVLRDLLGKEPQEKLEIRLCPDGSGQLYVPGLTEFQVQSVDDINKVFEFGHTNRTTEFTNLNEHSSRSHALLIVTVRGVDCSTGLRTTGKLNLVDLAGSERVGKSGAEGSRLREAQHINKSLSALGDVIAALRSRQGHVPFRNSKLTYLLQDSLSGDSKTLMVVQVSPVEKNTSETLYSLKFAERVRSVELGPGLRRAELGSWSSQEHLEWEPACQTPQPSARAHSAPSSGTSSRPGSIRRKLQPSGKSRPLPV
log2 fold change [1]: 0.03
log2 fold change (vorinostat): -0.025
log2 fold change (silmitasertib): -0.124
log2 fold change [2]: 0.119
log2 fold change (entospletinib): -0.063

MAP7D3 (UniProt Q8IWC1)
log2 fold change [1]: 0.098
log2 fold change (vorinostat): 0.037
log2 fold change (silmitasertib): 0.059
log2 fold change [2]: -0.046
log2 fold change (entospletinib): -0.013

LZTS1 (UniProt Q9Y250)
log2 fold change [1]: 0.04
log2 fold change (vorinostat): 0.101
log2 fold change (silmitasertib): -0.143
log2 fold change [2]: 0.121
log2 fold change (entospletinib): 0.07

MAP4K5 (UniProt Q9Y4K4)
log2 fold change [1]: -0.072
log2 fold change (vorinostat): -0.218
log2 fold change (silmitasertib): -0.008
log2 fold change [2]: -0.07
log2 fold change (entospletinib): 0
